Reference: PubChem BioAssay (NCATS)
Records with an inconclusive call do not appear. Entries that show only a call come without a potency. Active and inactive are the calls of the source. The call rests on the fitted dose curve; in most records, active means well fitted cell-killing curve with a large enough effect; inconclusive means small, poorly fitted or top-dose-only effect, or effect the other way; inactive means flat fitted curve, though single readings scatter.

Assay: Cell Viability - LYMP2-003 (AID 965);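 further: cells exposed to compounds for 24 h before reading; nearly all actives have a fitted effect of over 50% in size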
Settings: LYMP2-003 lymphoblastoid cell viability; series mostly up to 92.2 µM
Source text: NIH Chemical Genomics Center [NCGC]
NIH Molecular Libraries Screening Centers Network [MLSCN]
National Institutes of Environmental Health Sciences [NIEHS]
National Toxicology Program [NTP]
We have developed a 1536-well cell-based assay for quantitative high throughput screening (qHTS) against a number of cell lines to determine in vitro cytotoxicity of small molecules. This particular assay uses a human lymphoblastoid cell line (LYMP2-003) purchased from Coriell Institute for Medical Research.
NCGC Assay Protocol Summary:
The CellTiter-Glo luminescent cell viability assay (Promega) is a homogeneous method to measure the number of viable cells in culture. The end point readout of this assay is based on quantitation of intracellular ATP, an indicator of metabolic activity, using the luciferase reaction. Luciferase catalyzes the oxidation of beetle Luciferin to oxyluciferin and light in the presence of ATP. The luminescent signal is proportional to amount of ATP present.
Using the CellTiter-Glo luminescent cell viability assay, the amount of cellular ATP was measured in the lymphoblastoid cell line with complete culture medium following compound treatment for 24 hours. The assay was performed in opaque white Kalypsys 1536-well plates. In the screen, tetraoctylammonium bromide was used as positive control. Library compounds were measured for their ability to cause acute toxicity in the cell line, as reflected by a decrease in intracellular ATP levels, in a concentration-dependent manner. […] AC50 values were determined from concentration-response data modeled with the standard Hill equation.
qHTS protocol for CellTiter Glo lymphoblastoid cellular assay
[Step] [Parameter] [Value] [Description]
1. Reagent; 5 uL; 2500 lymphoblastoid cells/well
2. Time; 5 hr; 37 C incubation
4. Controls; 23 nL; Tetraoctylammonium bromide 6.4pM to 92 uM
5. Time; 24 hr; 37 C incubation
6. Reagent; 5 uL; CellTiter Glo reagent
7. Time; 30 min; Room Temperature
8. Detection; Luminescence; Viewlux plate reader
Keywords: cell viability, cytotoxicity, lymphoblastoid cell line, luminescence, NTPHTS, NTPHTS_NCGC, NIEHS, DSSTox, MLSMR, MLSCN, NIH Roadmap, qHTS, NCGC
Potency means the concentration at half of the fitted maximal effect.

SMILES | Potency
O=C(O)/C=C/c1ccc(/C=C/C(=O)O)cc1 | inactive
OCC(CO)(CBr)CBr | inactive
c1ccc(SCCSc2ccccc2)cc1 | inactive
Nc1ccc2c(c1)C(=O)c1ccccc1C2=O | inactive
c1c[nH]cn1 | inactive
O=CC(=O)c1ccccc1 | inactive
N=C1C=CC(=C(c2ccc(N)cc2)c2ccc(N)cc2)C=C1 | 15.8 µM (active)
Cc1ccc(C(=O)O)cc1[N+](=O)[O-] | inactive
COc1ccc(C(=O)Nc2ccccc2)cc1[N+](=O)[O-] | inactive
CC(=O)Nc1cccc(C)c1 | inactive
CCNC(=S)NCC | inactive
O=C=Nc1ccc(Cl)c(Cl)c1 | inactive
CC(C)S | inactive
O=[N+]([O-])c1ccc(F)cc1F | inactive
C1CCCNCC1 | inactive
Cc1cccnc1 | inactive
CCOC(=O)C1OC1c1ccccc1 (stereo not given) | inactive
Nc1ccccc1O | inactive
COc1cc(-c2ccc(N=C=O)c(OC)c2)ccc1N=C=O | inactive
CCCC(=O)OC(=O)CCC | inactive

SMILES | Potency
CCCCCCCCC1CO1 (stereo not given) | inactive
c1ccc2c(c1)ccc1ccccc12 | inactive
CC(C)(C)C(=O)C1C(=O)c2ccccc2C1=O | inactive
CCCCOC(=O)COc1ccc(Cl)cc1Cl | inactive
O=[N+]([O-])c1cccc(I)c1 | inactive
OC1CCCCC1 | inactive
CC(=O)c1ccc(Cl)c(Cl)c1Cl | inactive
CCOc1ccc2nc(N)sc2c1 | inactive
CC(=O)OC(C(=O)c1ccccc1)c1ccccc1 (stereo not given) | inactive
C[C@@H]1CC2(OC(O)[C@]3(C)O[C@H]23)O[C@H]2C[C@@]3(C)[C@@H]4CC[C@H]5C(C)(C)C(O[C@@H]6OC[C@@H](O)[C@H](O)[C@H]6O)CC[C@@]56C[C@@]46CC[C@]3(C)[C@@H]12 (stereo not given in full) | inactive
C=CC(C)(O)CCCC(C)CCCC(C)CCCC(C)C (stereo not given) | inactive
Nc1ccc(N)c(Cl)c1 | inactive
C=CC(=O)CC | inactive
Brc1cc(Oc2cc(Br)c(Br)c(Br)c2Br)c(Br)c(Br)c1Br | inactive
CC1=C(/C=C/C(C)=C/C=C/C(C)=C/C=O)C(C)(C)CCC1 | 50.1 µM (active)
CCCCCCCC/C=C\CCCCCCCC(=O)N(CCO)CCO | inactive
Oc1ccc2c(c1)OCO2 | inactive
O=C(O)c1cc(N=Nc2ccc([N+](=O)[O-])cc2)ccc1O | inactive
NC(=O)Nc1nc2ccccc2[nH]1 | inactive
C[Si](C)(C)Cl | inactive
